The results in this text go back to PubChem BioAssay (NCI).

Molecules are shown by their SMILES. The panel holds about 83,000 compounds, 20% with a hit somewhere; the sample as a whole holds those more often.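 The endpoint reported here, percent growth, reads 100 for growth as untreated, 0 for no net growth and -100 for all cells dead.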 Values without a mark were called inactive. The source made the active and inactive calls. Rule for the calls: active = growth percent below 10; inactive = the rest.

Some test systems named below: SK-MEL-2 melanoma; EKVX NSCLC; SN12C renal; UO-31 renal; TK-10 renal; ACHN renal; CAKI-1 renal; A498 renal; CCRF-CEM leukemia; MOLT-4 leukemia.
Common to all, as to assay: NCI-60 one-dose screen, 48 h (100 = growth as untreated, 0 = no growth, -100 = all killed)
Holding throughout (conditions): 10 µM unless noted

Turning to `Cc1nc2c(c(=O)[nH]1)C(c1ccccc1)c1ccc3ccccc3c1O2` (stereo not given), the growth in the assay on SK-MEL-2 melanoma was 16.5%; in the assay on EKVX NSCLC, 60.5%; in the assay on SN12C renal, 44.6%; in the assay on UO-31 renal, 38.6%; with TK-10 renal it was 74%; in the assay on ACHN renal, 39.8%. Moreover, the growth was 30% in the assay with CAKI-1 renal, 20.6% in the assay with A498 renal, 13% in the assay on CCRF-CEM leukemia and 41% with MOLT-4 leukemia.

On to `Cc1c2ccncc2c(C)c2c1c1cc(CO)ccc1n2C`, for which the growth was -7.55% (active) in the assay with SK-MEL-2 melanoma; 1.54% (active) in the assay on EKVX NSCLC; 6.64% (active) in the assay on SN12C renal; 3.77% (active) in the assay with UO-31 renal; -21.4% (active) in the assay with TK-10 renal; 0.85% (active) in the assay on ACHN renal. Also, the growth in the assay with CAKI-1 renal was 8.35% (active); with A498 renal, -81.7% (active); in the assay on CCRF-CEM leukemia it was 8.76% (active); in the assay on MOLT-4 leukemia it was 6.68% (active).

For the compound `CN1CCN(C(=O)[C@@]2(C)CC[C@]3(C)CC[C@]4(C)C(=CC[C@@H]5[C@@]6(C)CCC(=O)NC(C)(C)[C@@H]6CC[C@]54C)[C@@H]3C2)CC1`, the growth was 78.3% in the assay on SK-MEL-2 melanoma; 79.6% in the assay on EKVX NSCLC; 58% in the assay on SN12C renal; 48.3% with UO-31 renal; 79.4% in the assay on TK-10 renal; 69.9% in the assay on ACHN renal. For the same compound, the growth in the assay with CAKI-1 renal was 42.5%; in the assay on A498 renal it was 73.1%; in the assay on CCRF-CEM leukemia, 29%; in the assay on MOLT-4 leukemia it was 15.8%.

Take `CSc1nc(C)c([N+](=O)[O-])c(N)n1`: the growth is 109% with SK-MEL-2 melanoma; 102% with EKVX NSCLC; 99.1% in the assay with SN12C renal; 98% in the assay on UO-31 renal; 89.4% with TK-10 renal; 112% in the assay with ACHN renal. Further, the growth in the assay on CAKI-1 renal was 98.4%; with A498 renal it was 101%; with CCRF-CEM leukemia it was 62.5%; in the assay on MOLT-4 leukemia, 93.4%.

As for `CC(C)N1C(=O)/C(=c2\sc3n(c2=O)C2C(NN=3)N(C)C(=O)N2C)c2ccccc21` (stereo not given), the growth in the assay on SK-MEL-2 melanoma is 73.5%; in the assay with EKVX NSCLC, 88.8%; in the assay on SN12C renal, 81.7%; with UO-31 renal, 52.7%; in the assay with TK-10 renal it was 94.5%; in the assay with ACHN renal, 59.2%. In addition, the growth in the assay with CAKI-1 renal is 28.6%; with A498 renal, 23.8%; in the assay with CCRF-CEM leukemia, 69.8%; in the assay on MOLT-4 leukemia, 71.5%.

Turning to `CCCCCCCCCCCCCCCCCC1=NC(C)(C)CN1CC(C)O` (stereo not given), the growth in the assay on SK-MEL-2 melanoma is 84.6%; with EKVX NSCLC, 78.8%; in the assay with SN12C renal, 49.8%; in the assay with UO-31 renal it was 68.8%; in the assay with TK-10 renal, 81.6%; with ACHN renal, 80.6%. Moreover, the growth with CAKI-1 renal is 84.7%; with A498 renal it was 79.1%; in the assay on CCRF-CEM leukemia, 47.1%; in the assay on MOLT-4 leukemia, 34.9%.

For `CCOC(=O)c1cc(C(=O)c2cc(OC)c(OC)c(OC)c2)n2ccccc12`, the growth with SK-MEL-2 melanoma is 40.4%; with EKVX NSCLC it was 42%; with SN12C renal it was 54%; in the assay on UO-31 renal, 50.6%; with TK-10 renal, 49.3%; in the assay on ACHN renal, 58.4%. For the same compound, the growth in the assay with CAKI-1 renal is 38.9%; with A498 renal, -1.31% (active); with CCRF-CEM leukemia, 17%; in the assay on MOLT-4 leukemia, 24.3%.

Take `Cc1cccc(Oc2ccc(Nc3ncnc4ccc(NC(=O)CN5CCN(C)CC5)cc34)cc2Cl)c1`: the growth in the assay with SK-MEL-2 melanoma is -70.7% (active); in the assay on EKVX NSCLC, 25.1%; with SN12C renal, 46.4%; with UO-31 renal it was 22.2%; in the assay with TK-10 renal, 18.8%; with ACHN renal it was -7.41% (active). Besides, the growth was 12.9% in the assay with CAKI-1 renal, 5.9% (active) in the assay on A498 renal, 4.6% (active) in the assay with CCRF-CEM leukemia and 3.77% (active) in the assay with MOLT-4 leukemia.

For `O=S1(=O)C=C(c2ccccc2)C(c2ccccc2)=C1`, the growth is 52.1% in the assay with SK-MEL-2 melanoma; 90.1% in the assay on EKVX NSCLC; 12.8% in the assay with SN12C renal; -6.37% (active) with UO-31 renal; -37.1% (active) with TK-10 renal; -47.4% (active) with ACHN renal. Further, the growth in the assay on CAKI-1 renal is -15.6% (active); with A498 renal, 79.5%; in the assay on CCRF-CEM leukemia, 2.77% (active); in the assay with MOLT-4 leukemia, 1.8% (active).

As for `Cc1nc2c(=O)nc3s/c(=C\c4ccco4)c(=O)n3c2nc1C`, the growth is 109% in the assay with SK-MEL-2 melanoma; 91.8% in the assay with EKVX NSCLC; 97.8% in the assay with SN12C renal; 73.1% in the assay on UO-31 renal; 92.9% in the assay with TK-10 renal; 99.2% with ACHN renal. The growth in the assay with CAKI-1 renal was 88.4%; in the assay on A498 renal it was 50.9%; in the assay on CCRF-CEM leukemia, 108%; in the assay on MOLT-4 leukemia it was 106%.

In the case of `N=C(N)c1ccc(-c2ccc(-c3cc(Cl)cc(Cl)c3)s2)nc1`, the growth in the assay on SK-MEL-2 melanoma was 109%; with EKVX NSCLC, 94.5%; in the assay on SN12C renal, 83%; with UO-31 renal, 90.6%; in the assay on TK-10 renal, 115%; in the assay on ACHN renal, 74.8%. The growth in the assay with CAKI-1 renal was 30.9%; in the assay with A498 renal, 91.6%; with CCRF-CEM leukemia it was 21.7%; in the assay on MOLT-4 leukemia it was 2.78% (active).

As for `COc1ccc(/C=C/c2ccc3ccccc3n2)c(OC)c1`, the growth with SK-MEL-2 melanoma is 48.3%; in the assay on EKVX NSCLC, 79.3%; with SN12C renal it was 80.1%; in the assay on UO-31 renal, 65.4%; in the assay with TK-10 renal, 111%; with ACHN renal, 87%. In addition, the growth with CAKI-1 renal is 73.6%; in the assay with A498 renal, 59.5%; in the assay with CCRF-CEM leukemia it was 49%; in the assay on MOLT-4 leukemia, 58.3%.

On to `O=S(=O)(Nc1cc(Sc2cccc3cccnc23)c(O)c2ccccc12)c1ccccc1`, for which the growth in the assay with SK-MEL-2 melanoma was 13.4%; in the assay on EKVX NSCLC it was 36.4%; in the assay with SN12C renal, 29.6%; with UO-31 renal it was 23.7%; in the assay with TK-10 renal, 23.4%; in the assay with ACHN renal it was 16.9%. Moreover, the growth with CAKI-1 renal was 25.9%; in the assay with A498 renal it was 70.4%; with CCRF-CEM leukemia, 4.22% (active); in the assay with MOLT-4 leukemia, -7.99% (active).

Consider `COc1ccc(N2CCN(C(=O)c3sc4nc(C)c(Br)c(C)c4c3N)CC2)cc1`, for which the growth with SK-MEL-2 melanoma is 85.1%; in the assay on EKVX NSCLC, 79.9%; in the assay with SN12C renal it was 95.9%; with UO-31 renal it was 59.4%; with TK-10 renal, 115%; in the assay on ACHN renal it was 92.6%. The growth was 82.6% with CAKI-1 renal, 103% with A498 renal, 97.8% in the assay on CCRF-CEM leukemia and 93% with MOLT-4 leukemia.

With `Cc1ccc(S(=O)(=O)Oc2ccc3sc4cccc(NCCN(C)C)c4c(=O)c3c2)cc1`, the growth in the assay on SK-MEL-2 melanoma is -71.2% (active); with EKVX NSCLC, -84% (active); with SN12C renal, -77.2% (active); in the assay with UO-31 renal, -95.5% (active); in the assay on TK-10 renal, -83.2% (active); in the assay with ACHN renal, -95.9% (active). Further, the growth with CAKI-1 renal is -97.8% (active); with A498 renal, -96% (active); in the assay with CCRF-CEM leukemia, -45.8% (active); in the assay with MOLT-4 leukemia, -32.7% (active).

Regarding `O=C(Nc1cnc(Nc2ccc(N3CCOCC3)nc2)nc1Oc1ccc(C(F)(F)F)cc1)c1ccncc1`, the growth in the assay on SK-MEL-2 melanoma was 94.8%; with EKVX NSCLC it was 100%; with SN12C renal, 85%; in the assay on UO-31 renal, 98.4%; with TK-10 renal, 107%; in the assay on ACHN renal, 98.9%. For the same compound, the growth is 90.4% in the assay with CAKI-1 renal, 95.8% in the assay on A498 renal, 90.8% in the assay with CCRF-CEM leukemia and 101% in the assay on MOLT-4 leukemia.

Regarding `COC1=C(C)C(=O)N2[C@@H]1[C@H](c1ccccc1)OC21C=CC(=O)C=C1`, the growth in the assay on SK-MEL-2 melanoma is 11.1%; in the assay with EKVX NSCLC, 70.3%; with SN12C renal, 0.448% (active); in the assay with UO-31 renal it was -42.9% (active); with TK-10 renal, 20.8%; in the assay on ACHN renal, -29.3% (active). For the same compound, the growth was -59.6% (active) in the assay with CAKI-1 renal, 92.7% in the assay with A498 renal, -19.7% (active) with CCRF-CEM leukemia and -4.79% (active) in the assay with MOLT-4 leukemia.

As for `Cc1ccc(/C=C/C(=O)c2ccc(-n3cc(CN4CCN(c5cc6c(cc5F)c(=O)c(C(=O)O)cn6C5CC5)CC4)nn3)cc2)cc1`, the growth is 95.5% in the assay with SK-MEL-2 melanoma; 96% with EKVX NSCLC; 67.7% in the assay with SN12C renal; 61.8% with UO-31 renal; 104% in the assay with TK-10 renal; 89.8% in the assay on ACHN renal. The growth was 69.8% with CAKI-1 renal, 64.5% in the assay on A498 renal, 84.3% in the assay with CCRF-CEM leukemia and 86% with MOLT-4 leukemia.

On to `COc1cc(-c2nc3c(ncc4ccc(=O)n(-c5ccccc5)c43)s2)cc(OC)c1OC`, for which the growth with SK-MEL-2 melanoma was 88.4%; in the assay with EKVX NSCLC, 53.3%; in the assay with SN12C renal, 73.9%; in the assay on UO-31 renal, 24.9%; with TK-10 renal it was 54%; in the assay on ACHN renal, 79%. Also, the growth in the assay on CAKI-1 renal is 67.4%; in the assay with A498 renal, 6.71% (active); in the assay on CCRF-CEM leukemia, 74.1%; with MOLT-4 leukemia it was 69.5%.

Turning to `COc1ccc2c(c1)c(-c1nc(-c3c[nH]c4ncccc34)cs1)cn2CCO`, the growth with SK-MEL-2 melanoma is 48.7%; in the assay with EKVX NSCLC, 34.9%; with SN12C renal, 63.5%; in the assay with UO-31 renal, 16.1%; in the assay on TK-10 renal it was 58.3%; in the assay with ACHN renal, 26.7%. The growth in the assay with CAKI-1 renal was 35.5%; in the assay on A498 renal, -0.474% (active); with CCRF-CEM leukemia, 41.3%; with MOLT-4 leukemia, 55%.

`Cc1ncc(C(=O)Nc2ccc(CN3CCN(C)CC3)c(C(F)(F)F)c2)cc1C#Cc1cnc(N)c2ncccc12`: the growth was -29.8% (active) in the assay with SK-MEL-2 melanoma; 42.8% with EKVX NSCLC; -20.3% (active) with SN12C renal; -9.37% (active) with UO-31 renal; 46.3% in the assay with TK-10 renal; 0.608% (active) in the assay with ACHN renal. The growth in the assay with CAKI-1 renal was 7.54% (active); in the assay with A498 renal, -6.89% (active); with CCRF-CEM leukemia it was -1.21% (active); in the assay with MOLT-4 leukemia, -24.9% (active).

`N#Cc1c(-c2ccccc2)nc(SCc2nnc(-c3ccc(Cl)cc3)o2)[nH]c1=O`: the growth was 80.4% with SK-MEL-2 melanoma; 95.5% in the assay on EKVX NSCLC; 97.6% in the assay on SN12C renal; 74.6% in the assay on UO-31 renal; 90.6% with TK-10 renal; 109% with ACHN renal. Besides, the growth with CAKI-1 renal is 93.6%; in the assay on A498 renal it was 107%; with CCRF-CEM leukemia it was 85.5%; in the assay with MOLT-4 leukemia, 79.9%.
